Screening results (PubChem BioAssay)
TROY NFkB inh = inhibitors of TROY-dependent NF-kB signaling; Q293 LMP1-TROYcd NF-kB luciferase reporter, 4 h; inhibition, % at 10 µM; hit rate 0.98% among 360,000; AID 1347056;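 active means compounds whose plate-normalised and pattern-corrected inhibition of the luciferase reporter signal at the single screening dose is 50% or more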
LMP1 NFkB inh = reduces LMP1-driven NF-kappaB luciferase signal; LMP1-induced NF-kappaB luciferase reporter cells, luminescence; inhibition, % at 12.5 µM; hit rate 0.69% among 350,000; AID 504558; in the data active means inhibition above about 41%; inconclusive means no clear call, values can overlap the other calls;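 further: 0% = neutral control wells and 100% = reference inhibitor control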
PAX8 inh HTS = PAX8 transcriptional activity inhibition | AID 652154 | RMG-I TPO-luciferase reporter, SteadyGlo, 24 h | inhibition, % at 12.6 µM | hit rate 1.2% among 360,000;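 active means mean replicate inhibition at least 60% with every replicate also reaching 60%; inconclusive means only one of the two criteria is met; inactive means mean below 60% and not all replicates reaching 60%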;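 further: luciferase light reporting Pax8 driven TPO promoter activity; plate controls were median of neutral control wells for no effect and mitoxantrone controls for full effect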
TWEAK-Fn14 inh = blocks TWEAK-Fn14 interaction in a reporter cell assay; TWEAK-stimulated Fn14 reporter cells, luciferase luminescence, 8 h; inhibition, % at 10 µM; hit rate 2% among 360,000; AID 1159606; in the data active means inhibition above about 50%
LGR2 inh = blocks bursicon-induced cAMP signaling via Drosophila LGR2 | HEK293 LGR2, CRE-luciferase, bursicon-stimulated, 4 h | hit rate 0.35% among 380,000 | inhibition, % at 9.99 µM | AID 720647;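 active means drop in luminescence signal, shown as inhibition above about 50% in the replicate tests, limit read from the data, passing the limit was not always enough; inconclusive means probably only some replicates passing the limit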;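 further: agonist challenge used bursicon conditioned medium at about half maximal strength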
EWS-Fli inh = blocks EWS/Fli oncoprotein-driven transcription | A673 NR0B1-luciferase reporter, viability-normalised | inhibition, % at 12.6 µM | hit rate 0.67% among 350,000;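 active means mean inhibition of at least 50% after viability correction, with every replicate also passing that limit; inconclusive means mean reaches 50% but only one of two replicates passes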;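 further: firefly luciferase signal divided by Alamar Blue viability fluorescence both relative to DMSO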
Numbers without * were called inactive; ? = inconclusive; . = no result given. This is a sample that favours compounds with a hit; in the whole collection about 3.2% have one here.

SMILES	TROY NFkB inh	LMP1 NFkB inh	PAX8 inh HTS	TWEAK-Fn14 inh	LGR2 inh	EWS-Fli inh
CCc1ccc(NC(=O)Cn2c3[n+](c4c(F)c(F)ccc42)CCCCC3)cc1	-2.7	-4.5	76.0*	-12.7	2.8	12.5
C[C@H](NC(=O)C[C@@H]1C[C@@H]2c3cc(NC(=O)Nc4ccc(C(F)(F)F)cc4)ccc3O[C@@H]2[C@@H](CO)O1)c1ccccc1	.	.	107.1*	.	6.7	1.6
Cc1ccc2c(c1)N(CC(=O)N1CCCCCC1)C(=O)c1cccnc1O2	-12.8	7.1	9.1	1.2	10.7	0.6
O=C(Nc1ccccc1)c1cn2ccccc2n1	44.6	42.2*	-16.7	89.5*	?	30.2
CN(C)C(=O)CSc1ncnc2scc(-c3ccccc3)c12	15.5	4.6	6.7	-0.7	-17.3	4.3
COc1ccc2[nH]c3c(c2c1)CCN1C(=O)N([C@@H](C)C(=O)NCc2ccc(C)cc2)C(=O)[C@]31C	9.8	5.7	.	0.1	86.0*	6.6
C[C@@H]1CN([C@@H](C)CO)C(=O)Cc2cc(NS(=O)(=O)c3ccc(Cl)cc3)ccc2O[C@H]1CN(C)Cc1ccc(-c2ccccc2)cc1	.	.	68.9*	.	-17.2	34.4
O=C(C[C@H]1CC[C@@H]2[C@H](COC[C@H](O)CN2Cc2cccc(-c3ccncc3)c2)O1)N1CCN(c2ccccc2)CC1	.	.	6.9	.	2.5	24.4
CC(C)OCCCn1c(SCC(=O)N2CCc3ccccc32)nc2ccccc2c1=O	24.4	6.8	33.8	91.5*	.	1.7
Cc1c(N=Cc2ccc(O)c(Br)c2)cccc1[N+](=O)[O-]	-3.4	47.1*	11.2	18.0	3.0	5.6
COc1ccc(/C=C2/SC(=S)N(c3ccc(S(=O)(=O)Nc4nccs4)cc3)C2=O)cc1	54.3*	5.7	15.6	39.0	30.1	9.7
O=C(NCCO)c1cc2ccccc2c(=O)s1	-18.2	-5.7	.	4.9	.	.
Cc1ccc(OCC(=O)NNC(=O)C2CCN(c3ncnc4sc(C)c(C)c34)CC2)cc1	48.4	-1.4	19.2	26.4	-2.3	19.2
Cc1ccc(C(=O)/C=C/Nc2ccccc2C(N)=O)cc1	-48.7	15.7	-26.4	58.4*	.	.
O=C1S/C(=C\c2ccc(O)c([N+](=O)[O-])c2)C(=O)N1c1ccccc1Cl	53.5*	-3.6	-23.0	21.8	0.1	-19.0
C[C@@H]1CCCCO[C@@H](CN(C)C(=O)Nc2cccc3ccccc23)[C@H](C)CN([C@H](C)CO)C(=O)c2cc(NS(=O)(=O)c3ccccc3)ccc2O1	.	.	80.1*	.	4.8	12.9
Cc1ccc(S(=O)(=O)Nc2ccc3c(c2)CC(=O)N([C@@H](C)CO)C[C@@H](C)[C@@H](CN(C)Cc2ccc(Cl)c(Cl)c2)O3)cc1	.	.	-0.6	.	28.3	15.4
CCOc1ccc(Br)cc1/C(C)=N\NC1=NCCN1	30.3	80.5*	.	30.8	.	.
CC(C)NC(=O)N(C)C[C@H]1OCc2ccccc2-c2c(n(C)c3ccccc23)C(=O)N([C@H](C)CO)C[C@H]1C	.	.	.	.	4.4	5.5
COc1ccc2sc(-c3ccccc3OC)c(-c3ccc(OC)nc3)c2c1	-26.9	-10.4	-32.7	-5.7	-9.4	-52.9
c1c2c(cc3sc(N4CCCCC4)nc13)OCO2	-31.2	9.6	-52.3	72.7*	.	.
CCCCCOc1ccc(NC(=O)C(=O)NCCCn2ccnc2)cc1	-13.5	5.4	76.9*	9.2	.	.
CO[C@@H]1CN(C)C(=O)c2cc(NS(=O)(=O)c3cccc(F)c3)ccc2OC[C@H](C)NC[C@H]1C	.	.	-2.5	.	-2.3	3.9
O=C(COC(=O)/C=C/c1ccco1)NCc1ccccc1	-0.3	-5.9	-6.8	-2.2	-8.4	4.4
CCN1C(=O)N(CC)c2cccc3cccc1c23	33.1	9.2	8.6	91.5*	-6.1	4.0
SMILES	TROY NFkB inh	LMP1 NFkB inh	PAX8 inh HTS	TWEAK-Fn14 inh	LGR2 inh	EWS-Fli inh
OCC1OC(n2ccc3c(NO)ncnc32)C(O)C1O (configuration not stated)	45.6	79.8*	.	81.6*	92.0*	49.0
O=C(Nc1nc2ccc(F)cc2s1)c1cccc(S(=O)(=O)N2CCc3ccccc32)c1	33.4	8.1	2.2	57.1*	3.5	-7.7
Cc1ccccc1S(=O)(=O)N1CC(=O)N2[C@H](CO)[C@H](c3ccc(C#CCC(C)C)cc3)[C@H]2C1	.	.	66.0*	.	10.8	-1.2
CCn1c(=O)cc(C(=O)OC)sc1=Nc1ccc(F)c(F)c1	4.9	84.1*	17.0	46.1	?	13.5
Cc1nc(NCCN2CCOCC2)c2oc3ccccc3c2n1	.	2.8	.	18.1	.	.
CC(=O)c1c(O)c2ccccc2n(C2CCCCC2)c1=O	55.7*	13.0	1.5	64.9*	.	18.4
Cc1cc(C(=O)CN2C(=O)c3ccccc3S2(=O)=O)c(C)n1CC1CCCO1 (configuration not stated)	44.9	80.0*	.	106.2*	.	.
Cc1ccc(C(C)C)cc1NC(=O)Nc1ccc([N+](=O)[O-])cc1	58.7*	10.3	62.5*	68.8*	18.6	35.6
CCNC(=O)Nc1ccc2c(c1)C(=O)N(C)[C@@H]1CC[C@H](CC(=O)NCc3ccc(F)cc3)O[C@@H]1CO2	.	.	6.9	.	1.7	2.5
O=C(c1ccc(F)cc1)N1CC(=O)N2[C@H](C1)[C@@H](c1ccc(-c3ccccc3)cc1)[C@@H]2CO	.	.	8.4	.	14.0	-3.3
C[C@H](CO)N1C[C@H](C)[C@H](CN(C)C(=O)NC2CCCC2)Oc2cc(-c3cccnc3)ccc2S1(=O)=O	.	.	-26.4	.	1.4	4.4
N#C[C@H]1[C@@H](c2ccc(C#Cc3ccccc3F)cc2)[C@H](CO)N1C(=O)C1CCC1	.	.	-4.6	.	0.1	10.3
COc1ccc(S(=O)(=O)Nc2ccc3c(c2)CC(=O)N([C@H](C)CO)C[C@H](C)[C@@H](CN(C)Cc2ccc(C(F)(F)F)cc2)O3)cc1	.	.	112.9*	.	.	19.2
CC1=CC(=C2C(=O)c3ccccc3C2=O)C=C(C)N1Cc1ccco1	1.9	-21.6	-17.6	0.7	-56.5	-96.7
Cc1ccc(S(=O)(=O)Nc2ccc3c(c2)C(=O)N([C@H](C)CO)C[C@@H](C)[C@@H](CN(C)Cc2ccc4c(c2)OCO4)OCCCC[C@@H](C)O3)cc1	.	.	97.0*	.	16.4	25.8
OCc1ccc(O)c2ncccc12	-2.9	-14.3	.	14.1	.	.
CCOc1ccccc1N1CCN(Cc2cccc(OC)c2O)CC1	-22.4	1.6	.	-1.0	4.3	.
Cc1ccc(NC(=O)CSc2nnc(-c3cccnc3)s2)cc1	-6.4	3.2	21.7	3.1	3.2	.
O=C(C[C@H]1CC[C@@H](NC(=O)CC2CC2)[C@@H](CO)O1)NCc1ccc(Cl)cc1	.	.	-1.6	.	6.4	0.1
C[C@H](CO)N1C[C@H](C)[C@@H](CN(C)CC2CC2)Oc2c(NC(=O)CCCCCC(=O)Nc3ccccc3N)cccc2C1=O	.	.	.	.	10.8	.
CCC(=O)N(C)C[C@H]1Oc2cc(C#CC(C)C)ccc2S(=O)(=O)N([C@@H](C)CO)C[C@H]1C	.	.	.	.	0.4	-2.7
C[C@@H]1CN([C@H](C)CO)C(=O)c2cc(NS(=O)(=O)c3ccccc3)ccc2O[C@@H](C)CCCCO[C@H]1CN(C)C(=O)NC1CCCCC1	.	.	12.3	.	9.8	7.6
